Source: PubChem BioAssay AID1159580 (chemical genetic matrix, 2015)
Among all 5,500 compounds or so, about 2,000 (36%) were called active. Roughly 18% stayed inconclusive and do not appear here. No stated cut-off is given here; in the data, active means normalized growth mostly below about 0.91 (no sharp cut-off); inconclusive means no clear call, values can overlap the other calls; inactive means mostly above about 0.92. This is one part of the list.

Assay: chemical genetic growth profiling, strain panel (AID 1159580);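 further: tested at 20 µM; growth read once vehicle control cultures reached saturation at 30 °C; 1 = growth at the plate median or of vehicle wells; lower values mean less growth of the strain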
Settings: S. cerevisiae deletion strains, growth OD

Measured: normalized growth

Cc1cc(I)c(C)cc1I
inactive: locus YAL013W, strain DEP1, hits give low values 1.01 | locus YBR229C, strain ROT2, hits give low values 0.989 | locus YCL061C, strain MRC1, hits give low values 0.994 | locus YDL101C, strain DUN1, hits give low values 1.02 | locus YDL134C, strain PPH21, hits give low values 0.986 | locus YDR150W, strain NUM1, hits give low values 1.04 | locus YEL061C, strain CIN8, hits give low values 0.966 | locus YGR078C, strain PAC10, hits give low values 1 | locus YHR030C, strain SLT2, hits give low values 0.805 | locus YHR087W, strain rtc3, hits give low values 0.979 | locus YJR043C, strain POL32, hits give low values 0.994 | locus YJR075W, strain HOC1, hits give low values 0.976 | locus YLR039C, strain RIC1, hits give low values 0.955 | locus YLR058C, strain SHM2 (second series), hits give low values 0.992 | locus YLR085C, strain ARP6, hits give low values 0.953 | locus YLR262C, strain YPT6, hits give low values 0.872 | locus YML094W, strain GIM5, hits give low values 0.95 | locus YMR219W, strain ESC1, hits give low values 1 | locus YMR263W, strain SAP30, hits give low values 0.976 | locus YMR307W, strain GAS1, hits give low values 0.7 | locus YNL153C, strain GIM3, hits give low values 0.984 | locus YNL298W, strain CLA4 (second series), hits give low values 0.935 | locus YNL322C, strain KRE1, hits give low values 1 | locus YNR030W, strain Alg12, hits give low values 0.943 | locus YPL055C, strain LGE1, hits give low values 0.966 | locus YPL241C, strain CIN2, hits give low values 0.978 | locus YPR135W, strain CTF4, hits give low values 0.925
